# The whole screen tested about 5,500 compounds, of which about 2,000 (36%) were called active. Another 18% or so got no clear call; they are omitted. The list shows a part of the results. A number with no mark means an inactive call. Cut-off read from the data, not from the text of the source: active = normalized growth mostly below about 0.91 (no sharp cut-off); inconclusive = no clear call, values can overlap the other calls; inactive = mostly above about 0.92.
# Test: chemical genetic growth profiling, strain panel (AID 1159580);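 note: tested at 20 µM; growth read once vehicle control cultures reached saturation at 30 °C; 1 = growth at the plate median or of vehicle wells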
# Settings: S. cerevisiae deletion strains, growth OD
# [1] = locus YAL021C, strain ccr4, stronger effect = lower value
# [2] = locus YAL026C, strain drs2, stronger effect = lower value
# [3] = locus YAL030W, strain snc1, stronger effect = lower value
# [4] = locus YBL061C, strain skt5, stronger effect = lower value
# [5] = locus YBR009C, strain hhf1, stronger effect = lower value
# [6] = locus YBR023C, strain chs3, stronger effect = lower value
# [7] = locus YBR171W, strain sec66, stronger effect = lower value
# [8] = locus YBR231C, strain swc5, stronger effect = lower value
# [9] = locus YBR279W, strain paf1, stronger effect = lower value
# [10] = locus YCL011C, strain gbp2, stronger effect = lower value
# [11] = locus YCL016C, strain dcc1, stronger effect = lower value
# [12] = locus YCL061C, strain MRC1, stronger effect = lower value
# [13] = locus YCL069W, strain vba3, stronger effect = lower value
# [14] = locus YCR088W, strain abp1, stronger effect = lower value
# [15] = locus YDL005C, strain med2, stronger effect = lower value
# [16] = locus YDL040C, strain nat1, stronger effect = lower value
# [17] = locus YDR001C, strain nth1, stronger effect = lower value
# [18] = locus YDR069C, strain doa4, stronger effect = lower value
# [19] = locus YDR137W, strain rgp1, stronger effect = lower value
# [20] = locus YDR159W, strain sac3, stronger effect = lower value
# [21] = locus YDR297W, strain sur2, stronger effect = lower value
# [22] = locus YDR334W, strain swr1, stronger effect = lower value
# [23] = locus YDR335W, strain msn5, stronger effect = lower value
# [24] = locus YDR392W, strain spt3, stronger effect = lower value
# [25] = locus YEL003W, strain gim4, stronger effect = lower value
# [26] = locus YEL037C, strain rad23, stronger effect = lower value
# [27] = locus YEL061C, strain CIN8 (second series), stronger effect = lower value
# [28] = locus YER015W, strain faa2, stronger effect = lower value
# [29] = locus YER016W, strain bim1, stronger effect = lower value
# [30] = locus YER111C, strain swi4, stronger effect = lower value
# [31] = locus YER155C, strain BEM2 (second series), stronger effect = lower value
# [32] = locus YFR010W, strain ubp6, stronger effect = lower value
# [33] = locus YGL167C, strain pmr1, stronger effect = lower value
# [34] = locus YGL173C, strain kem1, stronger effect = lower value
# [35] = locus YGL227W, strain vid30, stronger effect = lower value
# [36] = locus YGL240W, strain doc1, stronger effect = lower value
# [37] = locus YGL253W, strain hxk2, stronger effect = lower value
# [38] = locus YHR013C, strain ard1, stronger effect = lower value
# [39] = locus YHR027C, strain rpn1, stronger effect = lower value
# [40] = locus YHR030C, strain SLT2, stronger effect = lower value
# [41] = locus YHR079C, strain IRE1, stronger effect = lower value
# [42] = locus YHR142W, strain chs7, stronger effect = lower value
# [43] = locus YJL092W, strain hpr5, stronger effect = lower value
# [44] = locus YJL095W, strain BCK1 (second series), stronger effect = lower value
# [45] = locus YJL095W, strain BCK1, stronger effect = lower value
# [46] = locus YJL115W, strain asf1, stronger effect = lower value
# [47] = locus YJL129C, strain trk1, stronger effect = lower value
# [48] = locus YJL154C, strain vps35, stronger effect = lower value
# [49] = locus YJL164C, strain tpk1, stronger effect = lower value
# [50] = locus YJL166W, strain qcr8, stronger effect = lower value
# [51] = locus YJL187C, strain SWE1, stronger effect = lower value
# [52] = locus YJR066W, strain TOR1, stronger effect = lower value
# [53] = locus YKL160W, strain elf1, stronger effect = lower value
# [54] = locus YKR026C, strain gcn3, stronger effect = lower value
# [55] = locus YKR091W, strain srl3, stronger effect = lower value
# [56] = locus YLL001W, strain dnm1, stronger effect = lower value
# [57] = locus YLL026W, stronger effect = lower value
# [58] = locus YLL041C, strain sdh2, stronger effect = lower value
# [59] = locus YLR027C, strain aat2, stronger effect = lower value
# [60] = locus YLR113W, strain HOG1, stronger effect = lower value
# [61] = locus YLR221C, strain rsa3, stronger effect = lower value
# [62] = locus YLR258W, strain gsy2, stronger effect = lower value
# [63] = locus YLR262C, strain YPT6 (second series), stronger effect = lower value
# [64] = locus YLR320W, strain mms22, stronger effect = lower value
# [65] = locus YLR342W, strain FKS1, stronger effect = lower value
# [66] = locus YLR357W, strain rsc2, stronger effect = lower value
# [67] = locus YLR370C, strain arc18, stronger effect = lower value
# [68] = locus YLR384C, strain iki3, stronger effect = lower value
# [69] = locus YML120C, strain ndi1, stronger effect = lower value
# [70] = locus YMR058W, strain fet3, stronger effect = lower value
# [71] = locus YMR125W, strain sto1, stronger effect = lower value
# [72] = locus YMR129W, stronger effect = lower value
# [73] = locus YMR205C, strain PFK2, stronger effect = lower value
# [74] = locus YMR231W, strain pep5, stronger effect = lower value
# [75] = locus YNL071W, strain lat1, stronger effect = lower value
# [76] = locus YNL183C, strain NPR1, stronger effect = lower value
# [77] = locus YNL209W, strain ssb2, stronger effect = lower value
# [78] = locus YNL248C, strain rpa49, stronger effect = lower value
# [79] = locus YNL322C, strain KRE1 (second series), stronger effect = lower value
# [80] = locus YNR049C, strain mso1, stronger effect = lower value
# [81] = locus YOR001W, strain rrp6, stronger effect = lower value
# [82] = locus YOR070C, strain gyp1, stronger effect = lower value
# [83] = locus YOR080W, strain dia2, stronger effect = lower value
# [84] = locus YOR083W, strain WHI5, stronger effect = lower value
# [85] = locus YOR106W, strain vam3, stronger effect = lower value
# [86] = locus YOR231W, strain MKK1, stronger effect = lower value
# [87] = locus YOR265W, strain rbl2, stronger effect = lower value
# [88] = locus YOR270C, strain vph1, stronger effect = lower value
# [89] = locus YOR290C, strain snf2, stronger effect = lower value
# [90] = locus YPL051W, strain arl3, stronger effect = lower value
# [91] = locus YPL078C, strain atp4, stronger effect = lower value
# [92] = locus YPL106C, strain sse1, stronger effect = lower value
# [93] = locus YPL240C, strain hsp82, stronger effect = lower value
# [94] = locus YPL256C, strain CLN2, stronger effect = lower value
smiles,measurement,setting,value
O=C(O)c1cn(-c2ccc(F)cc2)c2cc(N3CCNCC3)c(F)cc2c1=O,normalized growth,[1],0.949
same,normalized growth,[2],0.975
same,normalized growth,[3],0.964
same,normalized growth,[4],0.981
same,normalized growth,[5],0.979
same,normalized growth,[6],0.966
same,normalized growth,[7],0.958
same,normalized growth,[8],0.967
same,normalized growth,[9],0.959
same,normalized growth,[10],0.975
same,normalized growth,[11],0.983
same,normalized growth,[12],0.969
same,normalized growth,[13],0.983
same,normalized growth,[14],0.982
same,normalized growth,[15],0.985
same,normalized growth,[16],0.979
same,normalized growth,[17],0.952
same,normalized growth,[18],0.94
same,normalized growth,[19],0.921
same,normalized growth,[20],0.96
same,normalized growth,"locus YDR195W, strain ref2",0.921
same,normalized growth,[21],0.981
same,normalized growth,[22],0.938
same,normalized growth,[23],0.949
same,normalized growth,[24],1.02
same,normalized growth,[25],0.96
same,normalized growth,[26],0.959
same,normalized growth,[27],0.97
same,normalized growth,[28],0.983
same,normalized growth,[29],0.967
same,normalized growth,[30],0.967
same,normalized growth,[31],0.919
same,normalized growth,[32],0.949
same,normalized growth,[33],0.941
same,normalized growth,[34],0.984
same,normalized growth,[35],0.954
same,normalized growth,[36],0.944
same,normalized growth,[37],0.993
same,normalized growth,[38],0.982
same,normalized growth,[39],0.976
same,normalized growth,[40],1.04
same,normalized growth,[41],1.03
same,normalized growth,[42],1.01
same,normalized growth,[43],0.974
same,normalized growth,[44],0.977
same,normalized growth,[45],0.976
same,normalized growth,[46],0.963
same,normalized growth,[47],0.992
same,normalized growth,[48],0.97
same,normalized growth,[49],0.993
same,normalized growth,[50],0.947
same,normalized growth,[51],0.979
same,normalized growth,[52],0.985
same,normalized growth,[53],0.989
same,normalized growth,[54],0.962
same,normalized growth,[55],0.979
same,normalized growth,[56],0.977
same,normalized growth,[57],0.967
same,normalized growth,[58],0.977
same,normalized growth,[59],0.982
same,normalized growth,[60],0.975
same,normalized growth,[61],0.992
same,normalized growth,[62],0.979
same,normalized growth,[63],0.951
same,normalized growth,[64],0.981
same,normalized growth,[65],0.96
same,normalized growth,[66],0.958
same,normalized growth,[67],0.948
same,normalized growth,[68],0.971
same,normalized growth,[69],0.972
same,normalized growth,[70],0.968
same,normalized growth,[71],0.967
same,normalized growth,[72],0.997
same,normalized growth,[73],0.995
same,normalized growth,[74],0.973
same,normalized growth,[75],0.991
same,normalized growth,[76],0.982
same,normalized growth,[77],0.972
same,normalized growth,[78],1.02
same,normalized growth,[79],0.966
same,normalized growth,[80],0.979
same,normalized growth,[81],0.952
same,normalized growth,[82],0.984
same,normalized growth,[83],0.945
same,normalized growth,[84],0.987
same,normalized growth,[85],0.962
same,normalized growth,[86],1.01
same,normalized growth,[87],0.974
same,normalized growth,[88],0.947
same,normalized growth,[89],0.965
same,normalized growth,[90],0.955
same,normalized growth,[91],0.972
same,normalized growth,[92],0.895
same,normalized growth,[93],0.996
same,normalized growth,[94],1.06
CCN1CCN(c2cc3c(cc2F)c(=O)c(C(=O)O)cn3C2CC2)CC1,normalized growth,[1],1.04
same,normalized growth,[2],1.01
same,normalized growth,[3],1.01
same,normalized growth,[4],1.01
same,normalized growth,[5],1
same,normalized growth,[6],1.01
same,normalized growth,[7],1.02
same,normalized growth,[8],1.02
same,normalized growth,[9],1.01
same,normalized growth,[10],1.01
same,normalized growth,[11],0.997
same,normalized growth,[12],1.01
same,normalized growth,[13],1.01
same,normalized growth,[14],1.01
same,normalized growth,[15],1.02
same,normalized growth,[16],1.01
same,normalized growth,[17],1.01
same,normalized growth,[18],1
same,normalized growth,[19],0.969
same,normalized growth,[20],1.01
same,normalized growth,"locus YDR195W, strain ref2",1.04
same,normalized growth,[21],1.01
same,normalized growth,[22],1.02
same,normalized growth,[23],1.03
same,normalized growth,[24],1
same,normalized growth,[25],1.01
same,normalized growth,[26],1.01
same,normalized growth,[27],1.02
same,normalized growth,[28],1.01
same,normalized growth,[29],0.995
same,normalized growth,[30],1.02
same,normalized growth,[31],1.01
same,normalized growth,[32],1.01
same,normalized growth,[33],1.02
same,normalized growth,[34],1
same,normalized growth,[35],1.01
same,normalized growth,[36],0.997
same,normalized growth,[37],1.01
same,normalized growth,[38],1.04
same,normalized growth,[39],1.02
same,normalized growth,[40],0.992
same,normalized growth,[41],0.986
same,normalized growth,[42],1.02
same,normalized growth,[43],1.01
same,normalized growth,[44],1.02
same,normalized growth,[45],0.995
same,normalized growth,[46],0.989
same,normalized growth,[47],1.03
same,normalized growth,[48],1.02
same,normalized growth,[49],1.01
same,normalized growth,[50],1
same,normalized growth,[51],1.01
same,normalized growth,[52],0.962
same,normalized growth,[53],1
same,normalized growth,[54],1.01
same,normalized growth,[55],1
same,normalized growth,[56],1.02
same,normalized growth,[57],1
same,normalized growth,[58],1.01
same,normalized growth,[59],1.01
same,normalized growth,[60],1.03
same,normalized growth,[61],1.01
same,normalized growth,[62],1.01
same,normalized growth,[63],0.962
same,normalized growth,[64],0.854 (active)
same,normalized growth,[65],1.02
same,normalized growth,[66],0.994
same,normalized growth,[67],1.02
same,normalized growth,[68],1
same,normalized growth,[69],1.01
same,normalized growth,[70],1.01
same,normalized growth,[71],1.02
same,normalized growth,[72],1.01
same,normalized growth,[73],1
same,normalized growth,[74],1.02
same,normalized growth,[75],1.02
same,normalized growth,[76],0.935
same,normalized growth,[77],1.03
same,normalized growth,[78],1.01
same,normalized growth,[79],1
same,normalized growth,[80],1.01
same,normalized growth,[81],1.01
same,normalized growth,[82],1.02
same,normalized growth,[83],0.992
same,normalized growth,[84],1.01
same,normalized growth,[85],0.994
same,normalized growth,[86],0.981
same,normalized growth,[87],1.01
same,normalized growth,[88],1.03
same,normalized growth,[89],0.957
same,normalized growth,[90],1.01
same,normalized growth,[91],1.02
same,normalized growth,[92],0.998
same,normalized growth,[93],1.01
same,normalized growth,[94],0.986
